In paper PMC5540273 (PLoS ONE, 2017):

Columns and labels:
Conditions in all cases: concentration: 1 μM, replicates: in singlicate; n = 1
TRKC = tested on: T1, TRKC
T1 construct: gene NTRK3

TRPM6 = tested on: TRPM6
TSSK1B = tested on: TSSK1B
TSSK3 = tested on: TSSK3
TTK = tested on: TTK
TXK = tested on: TXK
[1] = tested on: TYK2(JH1domain-catalytic)
[2] = tested on: TYK2(JH2domain-pseudokinase)
TYRO3 = tested on: TYRO3
ULK1 = tested on: ULK1
ULK2 = tested on: ULK2
ULK3 = tested on: ULK3
VEGFR2 = tested on: T2, VEGFR2
T2 construct: gene KDR

VPS34 = tested on: T3, VPS34
T3 construct: gene PIK3C3

VRK2 = tested on: VRK2
WEE1 = tested on: WEE1
WEE2 = tested on: WEE2
WNK1 = tested on: WNK1
WNK2 = tested on: WNK2
WNK3 = tested on: WNK3
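Further: KINOMEscan kinase panel screen.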

Structure (SMILES) | %Inh (TRKC) | %Inh (TRPM6) | %Inh (TSSK1B) | %Inh (TSSK3) | %Inh (TTK) | %Inh (TXK) | %Inh [1] | %Inh [2] | %Inh (TYRO3) | %Inh (ULK1) | %Inh (ULK2) | %Inh (ULK3) | %Inh (VEGFR2) | %Inh (VPS34) | %Inh (VRK2) | %Inh (WEE1) | %Inh (WEE2) | %Inh (WNK1) | %Inh (WNK2) | %Inh (WNK3)
Fc1ccc(Nc2nccc(-c3c(-c4ccc(Cl)cc4)nn4ncccc34)n2)cc1F [GW829058] | 35% | 20% | 0% | 33% | 8% | 19% | 20% | 40% | 8% | 45% | 100% | 33% | 25% | 5% | 34% | 10% | 2% | 42% | 0% | 41%
Cc1ccc(NC(=O)c2cccc(C#N)c2)cc1-c1ccc(C(=O)Nc2ccncc2)cc1 [GSK1398463] | 7% | 0% | 0% | 0% | 43% | 0% | 8% | 13% | 0% | 42% | 0% | 15% | 11% | 0% | 0% | 0% | 0% | 17% | 6% | 18%
O=C(NCCCN1CCCC1=O)c1cnc(NCc2cc(Cl)ccc2Cl)nc1NC1CCNCC1 | 15% | 0% | 0% | 0% | 0% | 0% | 0% | 0% | 14% | 0% | 0% | 0% | 0% | 0% | 70% | 0% | 0% | 0% | 0% | 0%
CCc1nc(-c2cccc(N(C)S(=O)(=O)c3ccccc3)c2)c(-c2ccnc(Nc3ccc(N4CCN(C(C)=O)CC4)nc3)n2)s1 [GSK1645895] | 0% | 56% | 0% | 15% | 9% | 15% | 0% | 14% | 0% | 4% | 0% | 9% | 31% | 0% | 0% | 0% | 0% | 3% | 0% | 16%
Nc1nccc2scc(-c3ccc4c(c3)CCN4C(=O)Cc3cc(F)ccc3F)c12 [GSK2587663] | 40% | 5% | 5% | 15% | 2% | 5% | 18% | 11% | 0% | 6% | 0% | 6% | 0% | 8% | 0% | 44% | 0% | 33% | 0% | 37%
O=C(c1ccc(-c2cc(-c3c[nH]nc3-c3ccccn3)ccn2)cc1)N1CCCC1 [GW792479] | 0% | 0% | 0% | 0% | 29% | 23% | 0% | 15% | 0% | 0% | 0% | 0% | 0% | 26% | 0% | 30% | 0% | 0% | 0% | 0%
CS(=O)(=O)CCNCc1ccc(-c2ccc3ncnc(Nc4ccc(OCc5ccccc5)c(Cl)c4)c3c2)o1.Cl [GW574783] | 24% | 7% | 39% | 21% | 18% | 10% | 27% | 22% | 0% | 0% | 0% | 0% | 0% | 18% | 42% | 12% | 19% | 11% | 10% | 29%
C[C@@H]1CCN(C(=O)CO)C[C@@H]1N(C)c1ncnc2[nH]ccc12 | 0% | 0% | 0% | 0% | 0% | 7% | 90.6% | 0% | 0% | 0% | 0% | 12% | 0% | 0% | 0% | 0% | 0% | 0% | 0% | 0%
Cl.Fc1ccccc1COc1ccc(Nc2ncnc3ccc(-c4nnc(C(F)(F)F)o4)cc23)cc1Cl [GW424170] | 5% | 0% | 0% | 6% | 0% | 18% | 11% | 12% | 0% | 0% | 0% | 6% | 4% | 0% | 0% | 3% | 5% | 7% | 0% | 15%
Nc1n[nH]c2nnc(-c3ccccc3)cc12 [SB-517389] | 0% | 35% | 9% | 100% | 0% | 25% | 36% | 79% | 0% | 20% | 0% | 10% | 0% | 0% | 0% | 21% | 15% | 10% | 17% | 5%
Cn1ccc2ncnc(Nc3ccc(Oc4cccc(Cl)c4)c(Cl)c3)c21 | 11% | 0% | 0% | 2% | 16% | 25% | 18% | 4% | 4% | 10% | 31% | 38% | 0% | 52% | 0% | 0% | 34% | 0% | 31% | 0%
CNc1nccc(-c2c(-c3ccc(F)cc3)ncn2C2CCN(C)CC2)n1 [SB-222903] | 0% | 0% | 0% | 0% | 23% | 0% | 0% | 0% | 0% | 0% | 15% | 0% | 0% | 0% | 16% | 0% | 0% | 0% | 0% | 0%
O=c1cc(N2CCOCC2)nc2n(Cc3cccc(Cl)c3)ccn12 [GSK2296823] | 0% | 11% | 0% | 3% | 9% | 18% | 14% | 7% | 9% | 16% | 0% | 11% | 6% | 93.3% | 2% | 0% | 13% | 5% | 0% | 3%
CSc1nn2c(=O)cc(N3CCOCC3)nc2n1Cc1cccc(Cl)c1Cl [GSK2347225] | 0% | 0% | 26% | 30% | 0% | 0% | 12% | 0% | 5% | 7% | 0% | 0% | 0% | 97.1% | 0% | 29% | 35% | 11% | 18% | 4%
Cc1ccc(C)c(NC(=O)NCCNc2ccnc(Nc3ccc(F)cc3)n2)c1 [GSK1379878] | 15% | 0% | 0% | 22% | 0% | 3% | 26% | 6% | 0% | 0% | 0% | 0% | 0% | 0% | 0% | 8% | 0% | 0% | 9% | 15%
COc1ccc(Nc2nccc(N3CCC(NC(=O)Nc4ccc5c(c4)OCO5)C3)n2)cc1 (centres unmarked) [GSK1379745] | 51% | 0% | 0% | 31% | 0% | 3% | 45% | 15% | 0% | 9% | 0% | 15% | 0% | 13% | 0% | 12% | 14% | 2% | 0% | 15%
Cl.Cl.c1ccc(-c2cc3ccncc3cc2OC2CCNCC2)cc1 [GSK1122999] | 0% | 15% | 0% | 47% | 0% | 4% | 24% | 79% | 7% | 12% | 0% | 4% | 0% | 67% | 0% | 5% | 11% | 7% | 0% | 0%
COC(=O)c1c(-c2ccccc2)c2cc(Cl)ccc2c(=O)n1Cc1ccc(S(C)(=O)=O)cc1 | 17% | 0% | 0% | 0% | 7% | 0% | 0% | 2% | 0% | 0% | 0% | 0% | 0% | 0% | 10% | 0% | 0% | 0% | 4% | 0%
CC(C)(C)c1ccc(-n2cnc3c(N)ncnc32)cc1 [SKF-97263] | 0% | 34% | 16% | 13% | 15% | 16% | 6% | 41% | 0% | 24% | 4% | 17% | 11% | 0% | 9% | 0% | 2% | 3% | 0% | 0%
